Data taken from PubChem BioAssay (NCI).
The panel holds about 83,000 compounds, 20% with a hit somewhere; the sample as a whole holds those more often.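 Single-dose data. Exposure time 48 hours. Values below 10 considered active.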 The source made the active and inactive calls.

Columns and labels:
Test in all cases: NCI-60 one-dose screen, 48 h (100 = growth as untreated, 0 = no growth, -100 = all killed)
NCI-H226 lung = settings: 10 µM unless noted
NCI-H322M lung = settings: 10 µM unless noted
HOP-62 NSCLC = settings: 10 µM unless noted
NCI-H460 lung = settings: 10 µM unless noted
HOP-92 NSCLC = settings: 10 µM unless noted
A549/ATCC NSCLC = settings: 10 µM unless noted
786-0 renal = settings: 10 µM unless noted
COLO 205 colon = settings: 10 µM unless noted
DU-145 prostate = settings: 10 µM unless noted
K-562 leukemia = settings: 10 µM unless noted
MALME-3M melanoma = settings: 10 µM unless noted
MDA-MB-231 breast = settings: 10 µM unless noted
RXF 393 renal = settings: 10 µM unless noted
SF-268 CNS = settings: 10 µM unless noted
SF-295 CNS = settings: 10 µM unless noted
SF-539 CNS = settings: 10 µM unless noted
UACC-257 melanoma = settings: 10 µM unless noted
M14 melanoma = settings: 10 µM unless noted
NCI-H522 lung = settings: 10 µM

Measured: growth

COc1cc(/C=C/C(=O)C(C(=O)/C=C/c2ccc(OC(=O)CCNc3nnc(C)s3)c(OC)c2)C(=O)CCNc2nnc(C)s2)ccc1OC(=O)CCNc1nnc(C)s1
active: NCI-H460 lung -29% | HOP-92 NSCLC -16.4% | 786-0 renal -38% | COLO 205 colon -26.3% | DU-145 prostate -14.5% | K-562 leukemia -11.8% | MALME-3M melanoma -29.7% | MDA-MB-231 breast -4.77% | RXF 393 renal -70.2% | SF-295 CNS 2.23% | SF-539 CNS -15.8% | M14 melanoma -2.91%
inactive: NCI-H226 lung 24.5% | NCI-H322M lung 42.1% | HOP-62 NSCLC 27.6% | A549/ATCC NSCLC 34.3% | SF-268 CNS 19.8% | UACC-257 melanoma 46.5%

O=c1ncc(-c2ccc(C(F)(F)F)cc2)c(NC2CCCCCC2)[nH]1
inactive: NCI-H226 lung 71.5% | NCI-H322M lung 90.9% | HOP-62 NSCLC 64% | NCI-H460 lung 55.1% | NCI-H522 lung 29% | 786-0 renal 76.7% | COLO 205 colon 46.2% | DU-145 prostate 78.5% | K-562 leukemia 30% | MDA-MB-231 breast 79% | RXF 393 renal 76.4% | SF-268 CNS 62.3% | SF-539 CNS 91.7% | M14 melanoma 34.8%
active: HOP-92 NSCLC -2.61% | MALME-3M melanoma -26.4% | SF-295 CNS 3%

O=C1/C(=C\c2coc3ccccc3c2=O)c2ccccc2N1c1c(Cl)cccc1Cl
active: SF-295 CNS -12%
inactive: NCI-H226 lung 90.7% | NCI-H322M lung 73.7% | NCI-H460 lung 19% | HOP-92 NSCLC 32.1% | A549/ATCC NSCLC 26.6% | 786-0 renal 27% | COLO 205 colon 55.3% | DU-145 prostate 24.6% | MALME-3M melanoma 83.8% | MDA-MB-231 breast 60.5% | RXF 393 renal 44.1% | SF-268 CNS 32% | SF-539 CNS 49.4% | UACC-257 melanoma 61.2% | M14 melanoma 43.4%
